# The supplement of paper PMC10646978
# ± gives the standard deviation.
# Key:
# Details in all cases: modulator concentration 10 µM
# [1] = system: RAW-Dual (murine macrophage reporter line); assay: NF-kB reporter (SEAP) activity fold change vs agonist alone; higher = enhanced NF-kB activity
# Method in brief: (§1)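 RAW-Dual murine macrophage reporter cells were plated at 50 000 per well in 384-well plates, pin-transferred compound to 10 μM final, and pre-incubated for 1 hour at 37 °C before a PRR agonist was added and the cells incubated overnight. NF-κB activity was read from supernatant SEAP with QUANTI-Blue at 620 nm absorbance, and IRF activity from Lucia luciferase with QUANTI-Luc by luminescence. Each signal was expressed as fold change by dividing by the mean agonist-only control on the same plate. Two replicate plates were averaged, with errors obtained by propagation.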
# [2] = system: RAW-Dual (murine macrophage reporter line); assay: IRF reporter (Lucia luciferase) activity fold change vs agonist alone; higher = enhanced IRF activity
# Method in brief: as §1
# [3] = system: RAW-Dual (murine macrophage reporter line); assay: viability score (confluency relative to resting cells, overnight) (fraction); higher = more viable, active = viable (0.7 or more)
# Method in brief: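 RAW-Dual macrophages in 384-well plates were exposed overnight to compound at 10 μM final. Confluency was imaged with IncuCyte, and two confluency masks were generated with IncuCyte software over all imaged wells. The viability score is confluency expressed relative to resting cells. Compounds were called viable if both masks exceeded 70% of resting cells.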
# [4] = agonist: CpG ODN 1826 0.5 ug/mL
SMILES,"NF-kB reporter [1, 4]",NF-kB reporter ([1]; agonist: LPS 0.1 ug/mL),NF-kB reporter ([1]; agonist: MPLA […]),IRF reporter ([2]; agonist: 3'3'-cGAMP 10 ug/mL),IRF reporter ([2]; agonist: LPS 0.1 ug/mL),IRF reporter ([2]; agonist: MPLA […]),viability score [3]
Br.O=S(=O)(c1ccc(-c2csc(Nc3ccc(Cl)cc3)n2)cc1)N1CCCC1,0.941 ± 0.15,1.04 ± 0.13,0.869 ± 0.069,0.885 ± 0.026,1.19 ± 0.17,1.48 ± 0.28,0.991 (active)
CN(C)c1ccc(C2N(C)c3ccccc3N2C)cc1,1.2 ± 0.19,1.69 ± 0.13,2.19 ± 0.2,0.939 ± 0.031,1.88 ± 0.23,1.94 ± 0.25,0.858 (active)
COc1ccc(Cl)cc1S(=O)(=O)NCc1ccccn1,1.11 ± 0.07,0.901 ± 0.1,0.986 ± 0.026,1.01 ± 0.059,1.01 ± 0.1,0.936 ± 0.15,0.996 (active)
CCn1nnc2c(NCCc3c[nH]c4ccccc34)ncnc21,0.961 ± 0.042,1.09 ± 0.1,1.09 ± 0.058,0.768 ± 0.043,1.05 ± 0.15,1.11 ± 0.32,0.958 (active)
COc1ccc(CC(=O)Nc2ccc(C)c(N3CCCCC3=O)c2)cc1OC,1.42 ± 0.34,1.18 ± 0.09,1.06 ± 0.071,0.937 ± 0.059,0.98 ± 0.14,1.06 ± 0.12,1 (active)
CC(C)(C)c1cc(NCc2ccccn2)n2ncc(-c3ccc(Cl)cc3)c2n1,0.256 ± 0.019,0.477 ± 0.032,0.79 ± 0.025,0.296 ± 0.028,0.962 ± 0.12,3.1 ± 0.86,0.978 (active)
CC#CC(=O)N1CCC[C@H]1c1nc(-c2ccc(C(=O)Nc3ccccn3)cc2)c2c(N)nccn12,0.946 ± 0.24,1.03 ± 0.077,0.876 ± 0.068,0.575 ± 0.019,1.02 ± 0.11,1.03 ± 0.15,0.736 (active)
Brc1c(NC2=NCCN2)ccc2nccnc12 [Prestw-1751],1.24 ± 0.13,0.858 ± 0.079,0.97 ± 0.035,1.02 ± 0.043,1.01 ± 0.054,1.01 ± 0.12,0.996 (active)
Cc1c(OCC(F)(F)F)ccnc1CS(=O)c1nc2ccccc2[nH]1 (stereo unspecified),1 ± 0.16,0.915 ± 0.28,0.929 ± 0.063,0.699 ± 0.037,1.11 ± 0.3,1.07 ± 0.096,0.984 (active)
Cc1cccc(C)c1NC(=O)CC(C)c1ccccc1 (stereo unspecified),0.982 ± 0.31,1.12 ± 0.16,1.2 ± 0.14,1.03 ± 0.033,0.937 ± 0.25,1.17 ± 0.33,0.915 (active)
CC(C(=O)O)c1ccc(CC2CCCC2=O)cc1 (stereo unspecified),0.81 ± 0.11,1.03 ± 0.26,0.906 ± 0.066,0.916 ± 0.042,1.19 ± 0.18,1.25 ± 0.27,1 (active)
CC(N)c1ccc(Nc2ncc3cc(-c4ccncc4)ccc3n2)cc1.Cl.Cl.Cl (stereo unspecified),0.419 ± 0.069,1.26 ± 0.08,2.73 ± 0.16,0.173 ± 0.014,0.28 ± 0.05,0.42 ± 0.042,0.174 (inactive)
CSc1nc(C(C)(C)C)cc(C(F)(F)F)c1C#N,0.738 ± 0.061,0.955 ± 0.15,1.12 ± 0.049,0.998 ± 0.05,0.855 ± 0.12,0.923 ± 0.26,0.996 (active)
Cc1cc(-c2ccc(NC(=O)c3ccc([N+](=O)[O-])cc3)c(C)c2)ccc1NC(=O)c1ccc([N+](=O)[O-])cc1,0.994 ± 0.067,0.988 ± 0.06,0.928 ± 0.064,0.966 ± 0.057,1.26 ± 0.08,1.15 ± 0.27,0.999 (active)
COc1cc(C=Nc2ccc3oc(-c4ccc(C(C)(C)C)cc4)nc3c2)ccc1OC(=O)c1ccc(Cl)cc1Cl,0.994 ± 0.056,0.981 ± 0.11,0.936 ± 0.11,0.931 ± 0.031,1.28 ± 0.15,1.14 ± 0.1,1.01 (active)
C1=CC2CC1CC2CN1CCC(N2CCCCC2)CC1 (stereo unspecified),0.089 ± 0.0093,0.949 ± 0.072,1.26 ± 0.13,0.578 ± 0.038,1.69 ± 0.099,1.79 ± 0.17,0.989 (active)
O=C(NC1CCC(Oc2ncc(F)cn2)CC1)c1cccc(F)c1 (stereo unspecified),0.976 ± 0.084,1.01 ± 0.079,0.913 ± 0.079,1.01 ± 0.064,1.08 ± 0.088,1.04 ± 0.27,1.01 (active)
COc1ccc(OCCSc2nc3ccccc3n2CCO)cc1,1.01 ± 0.094,1.09 ± 0.12,1.09 ± 0.031,1.35 ± 0.55,1 ± 0.063,1.05 ± 0.14,0.992 (active)
Cc1ccc2oc(-c3cccc(NC(=O)C(C)C)c3C)nc2c1,0.792 ± 0.062,0.908 ± 0.068,0.972 ± 0.094,0.848 ± 0.04,1.16 ± 0.068,1.33 ± 0.13,1.01 (active)
O=C(O)c1ccc(-n2nc(-c3ccccc3O)nc2-c2ccccc2O)cc1,0.749 ± 0.082,0.917 ± 0.1,1.11 ± 0.13,0.902 ± 0.042,1.31 ± 0.14,1.49 ± 0.15,0.988 (active)
COc1ccc(CNCc2cccc3ccccc23)cc1,0.715 ± 0.12,1.06 ± 0.1,1.15 ± 0.11,0.877 ± 0.035,0.945 ± 0.1,1.31 ± 0.14,0.967 (active)
CN1CCN(c2ccc(-c3cccc(NC(=O)COc4ccc(Cl)cc4Cl)c3)nn2)CC1,0.46 ± 0.09,0.922 ± 0.086,1 ± 0.13,0.65 ± 0.043,1.16 ± 0.18,1.12 ± 0.29,0.982 (active)
CN1[C@@H]2CC[C@H]1C[C@@H](OC(c1ccccc1)c1ccccc1)C2.CS(=O)(=O)O,0.95 ± 0.13,1.19 ± 0.5,1.48 ± 0.23,0.438 ± 0.013,0.934 ± 0.35,1.53 ± 0.15,
CCn1c2ccccc2c2cc(CNCCc3ccc(OC)cc3)ccc21,0.369 ± 0.048,0.539 ± 0.068,1.24 ± 0.1,0.479 ± 0.11,0.556 ± 0.025,2.16 ± 0.28,0.0492 (inactive)
CCCCOc1ccc(C(=O)Nc2cc(-c3nc4ccccc4o3)ccc2OC)cc1,1.08 ± 0.066,1.08 ± 0.089,0.965 ± 0.025,0.965 ± 0.042,1.06 ± 0.049,1.02 ± 0.098,1 (active)
O=C(CCC(=O)NN=Cc1ccc(O)cc1O)NN=Cc1ccc(O)cc1O,0.934 ± 0.084,1.05 ± 0.067,0.978 ± 0.11,0.944 ± 0.042,1.52 ± 0.18,1.26 ± 0.13,0.994 (active)
